Hit rate of the full screen: of about 360,000 compounds, about 17,000 (4.7%) were called active. Another 5% or so got no clear call; they are omitted. Only a selection was taken, and actives are over-represented in it overall. Values without a mark were called inactive. Cut-off read from the data, not from the text of the source: active = activity change below about -50%; inconclusive = mostly about -30% to -49%; inactive = weaker than that.
Assay: qHTS for Inhibitors of Inflammasome Signaling: IL-1-beta AlphaLISA Primary Screen
Conditions: THP-1 LPS/ATP IL-1B secretion, 16 h; at 57.5 µM, hits give low values
Excerpt: Inflammasomes are a set of intracellular multi-protein complexes that enable autocatalytic activation of inflammatory caspases and drive the innate immune response to counter harmful agents. […] A qHTS assay, based on AlphaLISA technology, was developed to screen the Molecular Libraries Small Molecule Repository (MLSMR) to look for novel inflammasome inhibitors. The assay detects IL-1B using AlphaLISA anti-IL-1B acceptor and donor beads. A decreased emission signal, indicating reduced IL-1B secretion, is the desired outcome for this assay. NIH Chemical Genomics Center [NCGC] NIH Molecular Libraries Probe Centers Network [MLPCN] MLPCN Grant: MH095513 Assay Provider: Shyam Biswal Ph.D., Johns Hopkins University Immunity. 2012 Jul 27;37(1):85-95. PMID: 22819042 [2] Curr Pharm Des. 2012;18(16):2320-8. PMID: 22390695
Three microliters containing 3000 THP-1 cells were dispensed into the wells of solid, white, tissue culture treated Greiner 1,536-well plates. Library compounds and positive control, Glyburide, were pin-transferred (23 nL) by a Kalypsys pin-tool equipped with a 1,536-pin array, resulting in final compound concentration ranges of 2.5 nM to 57.5 uM. After 1 hr of cell culture incubation (37 °C, 5% CO2), 1 microL of 1 microg/mL lipopolysaccharide (250 ng/mL, final) and 5 mM ATP (1.25 mM, final) were added to stimulate the cells. After 16 hr of cell culture incubation with the compounds, 1.5 uL of anti-IL-1B acceptor beads (6 ug/mL, final) and biotinylated antibody (0.6 nM, final) were added to the plate, followed by a 1 hr incubation at ambient temperature. To detect the secreted IL-1B, 1.5 uL of AlphaLISA SA-Donor beads (24 ug/mL, final) were added, followed by 30 min of incubation in the dark at ambient temperature. The AlphaLISA signal was read by a PerkinElmer EnVision plate reader with an ultrasensitive luminescence detector and 1536 Plate HTS AlphaScreen aperture (excitation of 680nm and emission of 615nm).
% is set by controls: 0 for no effect and ±100 for the full control effect.

Row | SMILES | activity change
1 | CN(C(=O)CCN1C(=O)/C(=C/c2ccccc2F)SC1=S)C1CCS(=O)(=O)C1 (configuration not stated) | -99.1% (active)
2 | O=C1CC[C@@H](C(=O)N2CSC[C@@H]2C(=O)Nc2ccc(C(F)(F)F)cc2)N1 | -1.13%
3 | C[C@@H](NC(=O)OC(C)(C)C)c1nnc(S(=O)(=O)Cc2ccccc2)o1 | -70.3% (active)
4 | O=C(CCc1ccccc1)Nc1ncc([N+](=O)[O-])s1 | -59.9% (active)
5 | CCCCc1nc(SCC(=O)Nc2nnc(C(C)C)s2)n[nH]1 | 10.5%
6 | Cc1cccc(CC(=O)N2CCN=C2SCc2ccc([N+](=O)[O-])cc2)c1 | -73.1% (active)
7 | CCc1ccccc1NC(=O)CSc1nnc([C@@H](NC(=O)OC(C)(C)C)C(C)C)o1 | 11.8%
8 | C[C@@H]1CN([C@@H](C)CO)C(=O)CCCn2cc(nn2)CO[C@H]1CN(C)S(=O)(=O)c1ccc(-n2cccn2)cc1 | -5.6%
9 | COc1ccc(CN2C(=O)C(CC(=O)NCCCCc3ccccc3)CC(C(=O)N3CCOCC3)=C2C)cc1 (configuration not stated) | -11%
10 | Cc1ccn2c(-c3csc(Nc4ccc(C(=O)O)cc4)n3)c(C)nc2c1 | 30.5%
11 | CCCCC(O)C1=C[N+](=O)CC=C1 (configuration not stated) | -4.88%
12 | O=C(CSc1n[nH]c(=O)n1-c1ccccc1)Nc1ccccc1C(F)(F)F | 14.4%
13 | COc1ccc(Cl)cc1-c1cc(C(=O)Nc2cc(OC)c(OC)c(OC)c2)[nH]n1 | -10.3%
14 | CN(C)C(=O)CCc1ccc2c3c([nH]c2c1)[C@]1(CCc2ccccc2)[C@@H](C(=O)N2CCCCC2)C[C@H](CC(=O)NCCC2=CCCCC2)C(=O)N1CC3 | -14.8%
15 | CC(C)=CCCC1(C)C=Cc2c(ccc3c2[nH]c2cc(O)c(C)cc23)O1 (configuration not stated) | -71.6% (active)
16 | COC[C@@H]1NS(=O)(=O)c2ccc(Br)cc2O[C@H]1c1ccccc1 | 2.65%
17 | Cc1nn(-c2ccccc2)c(C)c1/C=N/NC(=O)CSc1nc2ccccc2c(=O)n1-c1ccccc1 | 12%
18 | O=[N+]([O-])c1ccc2c(c1)C(O)n1nc(-c3ccccc3)nc1S2 (configuration not stated) | -8.59%
19 | COc1cccc(/C=C2\C=C(c3ccc(C)cc3)OC2=O)c1OC(C)=O | -5.9%
20 | CCc1nc2ccc(C(=O)Nc3ccc(OC)c(OC)c3)cn2c1N(C)C(=O)c1cccc(OC)c1 | -8.18%
21 | Cc1cccc(N(C(=O)Cc2cccs2)C(C(=O)NC2CCCC2)c2ccsc2)c1 (configuration not stated) | 0%
22 | OCC(O)C1OCOC(C(O)CO)C1O (configuration not stated) | -2.84%
23 | CCn1ccnc1CN(C)C(=O)c1cc(COc2ccc(Cl)cc2OC)on1 | -11%

Row | SMILES | activity change
24 | COc1cccc(/C=C/C(=O)OCC(=O)N2CCCc3ccccc32)c1 | -0.538%
25 | COc1cc2[nH]c(=O)n(Cc3ccc(C(=O)NC4CCN(Cc5ccccc5)CC4)cc3)c(=O)c2cc1OC | 2%
26 | CCCCCCCCN1C(=O)[C@H](CC(=O)NCc2cccc3ccccc23)C[C@@]2(C(=O)OC)CCCCC=C12 | -30%
27 | COC(=O)c1c(C)oc(C)c1S(=O)(=O)Nc1ccc(C(C)C)cc1 | 5.75%
28 | CC(C)(C)S(=O)(=O)N1Cc2cc(CO)cc(CCO)c2[C@H]1CCO | 8.29%
29 | COc1ccc(NS(=O)(=O)c2ccc(C(=O)Nc3c(C)n(C)n(-c4ccccc4)c3=O)cc2)cc1 | -16.8%
30 | Cc1ccc([C@H]2C[C@H](O)[C@@H](n3cc(COC(=O)c4ccccc4)nn3)CN2C(=O)C2CCCCC2)cc1 | -14.7%
31 | O=C(COC(=O)CCc1c[nH]c2ccccc12)Nc1cccc(Cl)c1 | 8.98%
32 | CN(C)c1ccc(/C=C/C(=O)c2ccc(C(C)(C)C)cc2)cc1[N+](=O)[O-] | -95.8% (active)
33 | CCN(C(=O)Nc1cccc2ccccc12)c1ccccc1 | 12.7%
34 | CSc1ncccc1C(=O)N1CCCC(Nc2ccc(F)c(F)c2)C1 (configuration not stated) | 43.2%
35 | O=C(CSc1nc(C2CC2)nc2ccccc12)Nc1ccc2c(c1)OCCO2 | -71.5% (active)
36 | CC(=O)C[C@@H]1OC[C@H](C)N1S(=O)(=O)c1ccc(C)cc1 | -13.9%
37 | COc1ccc(C(=O)O/N=C(\N)Cc2ccc(Cl)cc2Cl)cc1OC | -58.9% (active)
38 | C=CC(=O)OCCOCCOCCOCCOC(=O)C=C | -108% (active)
39 | CCN(CC(=O)NCCCN1CCOCC1)S(=O)(=O)c1cc(Cl)ccc1Cl | -11.7%
40 | N#Cc1ccc(OCc2nnc(-c3ccc([N+](=O)[O-])cc3)o2)cc1 | -1.57%
41 | Cc1nn(C)cc1C(=O)c1ccccc1 | 0%
42 | CCOC(=O)[C@]12CCCC=C1N(Cc1ccc(Cl)cc1Cl)C(=O)[C@H](CC(=O)N1CCCCC1)C2 | -12.7%
43 | CCOC(=O)C1(CCOc2ccccc2)CCN(Cc2cc(OC)cc(OC)c2)CC1 | -89.9% (active)
44 | CNc1ccc(NC(C)=O)cc1[N+](=O)[O-] | -5%
45 | Cc1cn([C@H]2C[C@H](O)[C@@H](CNC(=O)[C@H](N)Cc3cccnc3)O2)c(=O)[nH]c1=O | 11.3%
46 | CC1CN(C(=O)c2ccc([N+](=O)[O-])s2)CC(C)O1 (configuration not stated) | 22.4%

Row | SMILES | activity change
47 | CCCS(=O)(=O)NC(=O)C1(C)CCCN(C(=O)c2ccnc(Cl)c2)C1 (configuration not stated) | 15.3%
48 | O=C1CCCC2=C1C(c1cccs1)CC(=O)N2c1ccc(F)cc1 (configuration not stated) | 20.1%
49 | CN1CCN(C(=O)C2=C[C@H](c3ccc4c(c3)OCO4)C[C@H](OCc3ccc(CO)cc3)O2)CC1 | -10.6%
50 | O=C(COC(=O)/C=C/c1ccc2c(c1)OCO2)NC1CCS(=O)(=O)C1 (configuration not stated) | -29.2%
51 | CCN(CC(=O)Nc1c(F)cccc1F)C(=O)c1ccc(S(=O)(=O)N2CCCCC2)cc1 | -1.87%
52 | CC1=C(N2CCN(c3ncccn3)CC2)CCC1=O | 8.92%
53 | Cc1cc([N+](=O)[O-])ccc1NS(=O)(=O)c1ccccc1 | 26.9%
54 | COc1ccc(/C=C2\CCc3ccccc3C2=O)c(OC)c1OC | -71% (active)
55 | CC(C)c1ccc(S(=O)(=O)N2CCN(C(=O)c3ccc(N4CCCC4)c([N+](=O)[O-])c3)CC2)cc1 | -52% (active)
56 | CCn1ccnc1CNC(=O)CC1C(=O)NCCN1Cc1ccc(F)cc1Cl (configuration not stated) | -0.584%
57 | O=C(Nc1ccnn1C1CCN(C/C=C/c2ccc(F)cc2)CC1)C1CCCC1 | -71.6% (active)
58 | COc1ccc(-n2ncc3c(SCC(=O)NNC(C)=O)ncnc32)cc1 | -3.94%
59 | O=C(Oc1cccc(C(=S)N2CCOCC2)c1)c1cccc(Cl)c1 | -5.21%
60 | O=C(CCN1C(=O)c2ccncc2C1=O)Nc1cc(F)ccc1F | 36.2%
61 | CC1CCCC(NC(=O)COC(=O)c2ccccc2C(=O)N(C)C2CCCCC2)C1C (configuration not stated) | -16.9%
62 | CC1CCN(CC(O)COc2ccc(C(=O)c3ccccc3)cc2)CC1 (configuration not stated) | -22.3%
63 | CC1CCN(C2=NC(=O)/C(=C/c3cn[nH]c3-c3ccccc3)S2)CC1 | -59.2% (active)
64 | O=C(NCc1ccccc1)C1C(=O)N(Cc2ccccc2)C(=O)C1C1(O)CCCC1 (configuration not stated) | -0.107%
65 | CC(=O)/C(=N\Nc1ccc(Cl)cc1Cl)Sc1cccc2cccnc12 | -103% (active)
66 | COc1ccc(-c2cc(C(=O)NCCCN3CCCC3=O)c3ccccc3n2)cc1OC | 0%
67 | Cc1ccc(S(=O)(=O)N2CCN(C(=O)COC(=O)/C=C/c3cccc(Cl)c3)CC2)c(C)c1 | 23.3%
68 | O=C(Nc1ccccc1)C1CC(=O)n2c(nc3ccccc32)N1 (configuration not stated) | -5.02%
69 | CSCCC(C(=O)NC(C)(C)C)n1c(-c2ccccc2)nc2ccccc21 (configuration not stated) | 15.5%

Row | SMILES | activity change
70 | N#Cc1cccc(NC(=O)c2cc(C3CCCCN3C(=O)CCc3ccccc3)on2)c1 (configuration not stated) | -18%
71 | CCCCN1C[C@H](c2ccc(Br)cc2)[C@@H](CC(=O)Nc2ccc(Br)cc2)C1=O | -5.58%
72 | O=C(NN=Cc1ccc(N2CCOCC2)cc1)c1cc2ccccc2cc1O | -24%
73 | COc1cc([C@H](Cc2ccccc2)NC(C)=O)oc(=O)c1 | 22.9%
74 | C#CCOCCOCCOCCNc1nc(N2CCN(C(=O)[C@H](CCCCN)n3cc(CCC(=O)O)nn3)CC2)nc(N2CCN(C(=O)[C@H](CCCCN)n3cc(CC(C)O)nn3)CC2)n1 (some centres not stated) | 3.3%
75 | COc1ccc(Br)cc1/C=N/Nc1ccc(S(=O)(=O)Nc2ccccc2C(=O)O)cc1[N+](=O)[O-] | 0%
76 | N=c1oc2ccccc2cc1C(=O)NCc1ccccc1 | -22.4%
77 | NS(=O)(=O)c1ccc(NC(=O)/C=C/c2ccccc2Cl)cc1 | -17.1%
78 | CCNC(=O)C1(C)CCCN(C(=O)c2c(C)noc2C)C1 (configuration not stated) | 25%
79 | O=C(OCCOc1ccccc1Cl)c1cc(S(=O)(=O)N2CCCCC2)ccc1N1CCOCC1 | 11.6%
80 | Brc1c(CSc2nncc3ccccc23)nc2ccccn12 | -74% (active)
81 | COC(=O)C1NN=C(C(=O)c2ccc(Br)cc2)C1c1cccc(Br)c1 (configuration not stated) | 19.6%
82 | Cc1ccc(S(=O)(=O)CC(=O)NC(C)c2ccccc2)cc1 (configuration not stated) | 0.147%
83 | COc1cccc(CNc2nc(NCc3ccccc3OC)nc3ccsc23)c1 | -75.5% (active)
84 | CN(CC(=O)NCCc1ccc(F)cc1)CC(=O)Nc1ccc(F)c(F)c1F | -12.2%
85 | CCN1C(=O)[C@@H]2[C@@H](c3ccc(-c4ccc(OC)cc4)c(OC)c3)N3CCC[C@@]3(C(=O)OC)[C@@H]2C1=O | -7.49%
86 | COc1ccccc1OCCNC(=O)C(CCSC)NC(=O)COc1ccccc1 (configuration not stated) | -18.9%
87 | C/C(=N\NC(=S)NCc1ccccc1)c1ccc(Cl)cc1 | 0%
88 | CC[C@H]1CN2CCc3cc(OC)c(OC)cc3[C@@H]2C[C@@H]1C[C@H]1NCCc2cc(OC)c(OC)cc21 | -106% (active)
89 | CC(C)c1cc(Cn2c3ccccc3c(=O)n2C(C)Cn2cc(C3CC3)nn2)on1 (configuration not stated) | -6.05%
90 | CCCNC(=O)c1cc(C2CCCCN2C(=O)OC)on1 (configuration not stated) | 0%
91 | COC(=O)c1c(NC(=O)CN2C(=O)NC(CCc3ccccc3)C2=O)sc2c1CCCCC2 (configuration not stated) | -15.4%
92 | COc1ccc(Cn2c(-c3ccc(Cl)cc3)c[n+]3ccccc23)cc1 | -79.9% (active)

Reference: PubChem BioAssay AID743279 (National Center for Advancing Translational Sciences (NCATS), 2014)
